# Reference: the supplement of paper PMC13380429
# A number with no mark means an inactive call.
# System: Vero E6 infected with SARS-CoV-2
# Test: inhibition of SARS-CoV-2 cytopathic effect; higher = more antiviral protection, active = above 15
# Details: 48 h
Compound,inhibition of SARS-CoV-2 cytopathic effect (1 nM) [%],inhibition of SARS-CoV-2 cytopathic effect (8.33 nM) [%],inhibition of SARS-CoV-2 cytopathic effect (100 nM) [%],inhibition of SARS-CoV-2 cytopathic effect (833.33 nM) [%],inhibition of SARS-CoV-2 cytopathic effect (10000 nM)
Clc1cccc(Nc2nnc(-c3ccccc3)c3ccccc23)c1,1.65,2.3,2.13,1.98,2.92%
CN[C@H]1C(=O)N[C@@H]2Cc3ccc(cc3)Oc3cc4cc(c3O[C@@H]3O[C@H](C(=O)O)[C@@H](O)[C@H](O)[C@H]3NC(=O)CCCCCCCCC(C)C)Oc3ccc(cc3Cl)[C@@H](O)[C@@H]3NC(=O)[C@H](NC(=O)[C@@H]4NC(=O)[C@@H](NC2=O)c2cc(cc(O)c2Cl)Oc2cc1ccc2O)c1ccc(O)c(c1)-c1c(O[C@H]2O[C@H](CO)[C@@H](O)[C@H](O)[C@@H]2O)cc(O)cc1[C@@H](C(=O)NCCCN(C)C)NC3=O [dalbavancin],-5.95,-0.74,-2.73,-0.14,1.46%
CC(N)CCCC(C)(C)O (stereo not given) [heptaminol],0.22,3.55,2.95,-3.4,0.76%
CNC(=O)c1c(-c2ccc(F)cc2)oc2cc(N(CCO)S(C)(=O)=O)c(C3CC3)cc12 [nesbuvir],0.34,0.12,0.33,-1.14,-3.08%
O=C(Nc1cc(Oc2cc(F)c(NC(=O)C3(C(=O)Nc4ccc(F)cc4)CC3)cc2F)ccn1)C1CC1 [altiratinib],-1,2.23,3.44,-1.62,1.09%
O=C(O)CC1CC(c2ccccc2)=NO1 (stereo not given),-0.73,0.07,-0.78,2.86,0.36%
CNC(=O)c1cc(Oc2ccc(NC(=O)Nc3ccc(Cl)c(C(F)(F)F)c3)c(F)c2)ccn1 [regorafenib],2.3,3.25,1.21,-1.69,2.67%
O=C(O)c1ccccc1C(=O)Nc1ccc(-c2ccccc2)cc1 [kartogenin],3.34,2.53,0.87,1.12,1.02%
CO[C@@]1(NC(=O)C(C(=O)O)c2ccc(O)cc2)C(=O)N2C(C(=O)O)=C(CSc3nnnn3C)CO[C@@H]21 (stereo not given in full) [moxalactam],1.45,-1.13,-0.85,-1.15,1.01%
CCn1cnc(C(=O)NC)c1C(=O)NC [ethimizol],-1.81,0.39,-1.18,1.42,1.32%
CC(=O)O[C@]1(C(C)=O)CC[C@H]2[C@@H]3C=C(C)C4=CC(=O)CC[C@]4(C)[C@H]3CC[C@@]21C [megestrol-acetate],-0.56,-0.6,-1.59,-0.54,0.33%
CCc1ccc(Cc2ccc3c(c2)[C@]2(OC3)O[C@H](CO)[C@@H](O)[C@H](O)[C@H]2O)cc1 [tofogliflozin],-0.25,0.93,0.26,1.52,-0.4%
N#CC[C@@H](C1CCCC1)n1cc(-c2ncnc3[nH]ccc23)cn1 [ruxolitinib-(S)],-2.23,-0.87,-1.21,0.43,-3.24%
CCc1cccc(CC)c1NC(=O)c1nn(C)c2c1CCc1cnc(Nc3ccc(C(=O)NC4CCN(C)CC4)cc3OC(F)(F)F)nc1-2,1.19,3.71,1.53,0.13,5.39%
COc1cccc(OC)c1-c1ccc(C[C@H](NC(=O)c2c(Cl)cccc2Cl)C(=O)O)cc1,0.68,2,0.48,1.89,1.23%
CC(=O)Nc1ccc(S(=O)(=O)c2ccc(NC(C)=O)cc2)cc1 [acedapsone],-1.54,-3.01,-3.82,-1.51,5.34%
S=P(N1CC1)(N1CC1)N1CC1 [thiotepa],-0.94,1.88,0.45,-0.47,2.21%
OB1OCc2cc(Cl)ccc21,1.12,2.29,2.68,2.33,1.07%
O=C1S/C(=C\c2ccc(OCc3cccc(B(O)O)c3)cc2)C(=O)N1Cc1ccc(F)cc1,-1.35,1.46,0.45,3.95,-1.14%

Compound,inhibition of SARS-CoV-2 cytopathic effect (1 nM) [%],inhibition of SARS-CoV-2 cytopathic effect (8.33 nM) [%],inhibition of SARS-CoV-2 cytopathic effect (100 nM) [%],inhibition of SARS-CoV-2 cytopathic effect (833.33 nM) [%],inhibition of SARS-CoV-2 cytopathic effect (10000 nM)
Cc1cccn2c(=O)c(/C=C(\C#N)c3nc4ccccc4s3)c(Oc3ccc(F)cc3)nc12,-2.85,0.91,-1.07,-1.93,-0.23%
C=CC1=C(C(=O)O)N2C(=O)[C@@H](NC(=O)/C(=N\O)c3csc(N)n3)[C@H]2SC1 [cefdinir],1.85,2.62,2.17,-0.24,0.66%
O=C(c1ccc(F)c(F)c1Nc1ccc(I)cc1F)N1CC(O)([C@@H]2CCCCN2)C1 [cobimetinib],-0.38,-3.42,-9.73,-11.8,-12.2%
CO[C@H]1[C@H](O)[C@@H](O)[C@@H](O)[C@H](O)[C@@H]1O [pinitol],0.84,-0.26,-2.68,-0.47,1.55%
C[C@H]1[C@@H](O)O[C@@H]2O[C@@]3(C)CC[C@H]4[C@H](C)CC[C@@H]1[C@@]24OO3,0.99,1.14,1.39,1.43,0.11%
COc1ccc2c(OCc3nnc4ccc(-c5ccccc5)nn34)ccnc2c1,1.19,-0.48,0.42,-0.17,1.81%
Nc1nc(F)nc2c1ncn2[C@@H]1O[C@H](COP(=O)(O)O)[C@@H](O)[C@@H]1O [fludarabine-phosphate],1.37,1.76,-0.32,1.79,-4.26%
CCCCCCOc1cc2c(cc1N(C)c1ncc(C(=O)O)cn1)C(C)(C)CCC2(C)C,-1.61,3.1,3.71,4.08,5.06%
COC(=O)C1=C(C#N)NC(C)=C(C(=O)OC(C)C)C1c1cccc([N+](=O)[O-])c1 (stereo not given) [nilvadipine],-1.91,-2.45,0.29,5.15,3.78%
CN(C)CC[C@@]1(c2ccc(Cl)cc2)Cc2ccccc2C(=O)O1 (racemic),-1.76,-2.36,-1.71,-2.86,-3.54%
CC(CCc1ccccc1)NC(C)C(O)c1ccc(O)cc1 (stereo not given) [buphenine],1.42,1.45,-1.15,-0.63,-2.78%
O=C(O)/C=C/c1ccc(O)cc1 [naringeninic-acid],1.32,-1.82,-12,-0.34,-0.09%
CN(C)C(=O)c1cc2cnc(Nc3ccc(N4CCNCC4)cn3)nc2n1C1CCCC1 [ribociclib],-0.57,-0.13,-0.03,-3.73,-7.22%
C=CCCCCCCCCC(=O)[O][Zn][O]C(=O)CCCCCCCCC=C [zinc-undecylenate],0.73,0.52,-0.83,0.72,2.73%
CCCCCCCCOc1ccccc1C(=O)Nc1ccc(C(=O)OCC[N+](C)(CC)CC)cc1 [otilonium],2.76,-0.22,1.35,1.63,0.68%
c1ccc(-c2ccc(C(c3ccccc3)n3ccnc3)cc2)cc1 (stereo not given) [bifonazole],3.05,3.28,4.39,-11.6,15.4% (active)
CC(=O)c1ccc2c(c1)C(=O)C1(CC1)O2 [spizofurone],-4.51,5.43,0.26,0.65,2.1%
Cc1ccc(S(=O)(=O)NCl)cc1 [chloramine-T],1.46,3.35,1.32,0.02,-5.13%
CCN(CC)CCOc1ccc(C(O)(Cc2ccc(Cl)cc2)c2ccc(C)cc2)cc1 (stereo not given) [Triparanol],-0.73,1.69,-1.43,-2.54,51.4% (active)
